These results are taken from ChEMBL document CHEMBL3433997, “St. Jude Leishmania screening dataset” (2016).

Structures are written as SMILES.

This test addresses Glucose transporter (Leishmania mexicana) (UniProt O61059). Kind of test: ST_JUDE_LEISH: Cytotoxicity at 2uM final concentration against transgenic Leishmania Mexicana promastigotes LmGT2 that are glucose transport deficient and complemented with the L. Mexicana glucose transporter 2. Activity is measured by DNA content using SYBR green in vitro. It counts as functional.
Take `COc1ccc(NC(=O)CCNc2cc(C)nc(NCc3cccc(C)c3)n2)cc1`: the inhibition was -1.14%.

Regarding `CCCCCC(C)C(C)c1cc(O)c2c(c1)OC(C)(C)C=C2c1cc[n+]([O-])cc1` (centres undefined), the inhibition worked out at 9.99%.

In the case of `CC(C#N)Cc1ccc(-c2cnc(N)c3cc(-c4ccnc(N)n4)ccc23)cc1` (centres undefined), the inhibition was -0.93%.

On to `COc1ccc2nccc([C@@H](O)CN3CCC(NCc4nc5ccccc5[nH]4)CC3)c2c1`, for which the inhibition was -0.97%.

Take `O=C(/C=C/c1ccc(Cl)c(Cl)c1)NCCCCCN1CCCN(C(=O)Nc2cccc(F)c2)CC1`: the inhibition amounted to 3.86%.

As to `O=C(NC1CC1)c1ccc2cc(C(=O)N3Cc4ccccc4C(c4ccccc4)C3)ccc2c1` (centres undefined), the inhibition was -1.42%.

As to `CC(NC(=O)c1ccc(O)c(-c2ccc(Cl)c(Cl)c2)c1)C(=O)NCCN1CCCC1` (centres undefined), the inhibition stood at 4.25%.

Take `CCOC(=O)c1ccc(OCc2ccc(-c3ccccc3)cc2)cc1`: the inhibition was found to be 0.75%.

Turning to `Cc1ccc(Nc2ccnc3cc(-c4nccs4)ccc23)cc1C(O)c1ccccc1` (centres undefined), the inhibition is 3.72%.

Turning to `COc1ccc(Cl)cc1NC(=O)C(C)N1CCN(S(=O)(=O)c2ccccc2F)CC1` (centres undefined), the inhibition turned out to be 3.44%.

Turning to `c1ccc2[nH]c(-c3ccc(-c4ccc(CN5CCN(c6ccncc6)CC5)cc4)cc3)nc2c1`, the inhibition amounted to 6.31%.

With `Cc1ccc(NC(=O)c2nc(N3CCN(c4ccncc4)CC3)ccc2Cl)cc1F`, the inhibition came out at 5.57%.

Consider `O=C(Nc1cccc(C(F)(F)F)c1)c1cccc(S(=O)(=O)NCC2CCCN2CC2CCCCC2)c1` (centres undefined), for which the inhibition is 4.26%.

Take `COCCN1CCC(N(CC2(O)CCN(c3ccc(C(F)(F)F)cc3)CC2)C(=O)Cn2c(SCc3cccc(F)c3F)cc(=O)c3ccccc32)CC1`: the inhibition amounted to 0.85%.

In the case of `Oc1ccc(CCNCCCCCNCCCc2ccc(Cl)cc2)cc1O`, the inhibition is 2.06%.

Take `O=c1cnc2ccc(F)cc2n1CCN1CCC(NCc2cc(-c3ccccc3)cs2)CC1`: the inhibition was 48.5%.

`COc1ccc(-c2nnc(Sc3ccc(C#N)c([N+](=O)[O-])c3)n2CC(C)C)cc1`: the inhibition came to 1.92%.

`COC(=O)c1cccc(NC(=O)NC2CCN(c3ccnc(NCc4ccc(F)cc4)n3)CC2)c1`: the inhibition was -0.54%.

For `CN1CCCN(Cc2cccc(-c3cccc(NC(=O)c4cccc(C#N)c4)c3)c2)CC1`, the inhibition was 10.3%.

Consider `CN(C)CCCc1cc2c(cc1Cl)CCN2C(=O)Nc1ccc(-c2ccncc2)c2ccccc12`, for which the inhibition is -3.5%.

On to `O=C(Nc1cccc(-c2ccc(-c3nc4ccccc4[nH]3)cc2)c1)c1cnn2cccnc12`, for which the inhibition was -0.33%.

For the molecule `Cc1cccc(CNc2nc(C)cc(N[C@@H](Cc3ccccc3)C(=O)NCc3cccc(F)c3)n2)c1`, the inhibition amounted to 2.83%.

As for `CC(C)N1CCN(CCCNc2c3ccccc3nc3ccccc23)CC1`, the inhibition came out at 19%.

Turning to `COc1ccc2nccc(NC(=O)C3CCC(NCc4ccc5c(c4)NC(=O)CS5)CC3)c2c1` (centres undefined), the inhibition came out at 0.5%.

Take `COc1ccc(CNCc2ccccc2)cc1-c1ccc(S(=O)(=O)NCCN2CCCC2)cc1`: the inhibition is -2.76%.

With `CNCc1ccc2nc(-c3coc(Cc4cc(Cl)ccc4OCC(C)C)n3)[nH]c2c1`, the inhibition was 3.77%.

Consider `COCCn1c(-c2nc(-c3ccc(F)cc3)cnc2N)nc2ccccc21`, for which the inhibition was -0.94%.

As to `COc1cc(Cc2cnc(N)nc2N)cc(OCC(C)(C)C(=O)O)c1OC`, the inhibition was -0.23%.

With `Fc1ccc2[nH]c(-c3cccc(-c4ccc(CN5CCN(CCN6CCOCC6)CC5)cc4)c3)nc2c1`, the inhibition stood at 1.79%.

`CCN(CCCN1CCCCC1)c1cc(C)nc(Nc2ccc(OC)cc2)n1`: the inhibition was -1.02%.

On to `c1cc2[nH]c(CCCc3nc4cc(C5=N[C@H]6CCCC[C@H]6N5)ccc4[nH]3)nc2cc1C1=N[C@@H]2CCCC[C@@H]2N1`, for which the inhibition amounted to 0.34%.

Turning to `CC1CN(c2cnn(Cc3cccc(NC(=O)Nc4cccc(C(F)(F)F)c4)c3)c(=O)c2Cl)CC(C)N1` (centres undefined), the inhibition turned out to be 7.73%.

For `N#Cc1ccc(N[C@@H](CC2CCCCC2)C(=O)Nc2ccc(-c3ccccc3)cc2)c2ccccc12`, the inhibition is 3.75%.

Turning to `CCC[C@@H](/C=N/N(C)C(=O)OC(C)(C)C)NC(=O)[C@H](CC(C)C)NC(=O)c1cc2cccc(OC)c2o1`, the inhibition was determined as 0.27%.

In the case of `COc1cc(NC(=O)c2cccs2)c(C(=O)NCc2ccc(C)cc2)cc1OC`, the inhibition stood at 7.02%.

Take `O=c1cc(NCCCNC2CCOc3c(Cl)cccc32)[nH]c2ccccc12` (centres undefined): the inhibition amounted to 2.03%.

In the case of `NC(=O)c1cccc(-n2ccc3cc(CNC4Cc5ccccc5C4)ccc32)c1`, the inhibition was 8.72%.

Consider `CCC(=O)Oc1ccc(NC(=O)c2cccc(OC)c2)cc1`, for which the inhibition came out at 1.69%.

As to `CN(C)c1ccc(-c2csc(C(=O)NCC3CCN(CC4CCCCC4)C3)c2)cc1` (centres undefined), the inhibition is 1.05%.

For orientation: inhibition means the relative decrease from the control value, in per cent.
